{
  "source": "PubChem BioAssay AID504832",
  "about": "(National Center for Advancing Translational Sciences (NCATS), 2011)",
  "note": "In all, about 310,000 compounds went through this assay and about 18,000 (5.8%) were called active. Entries that show only a call come without a potency. Another 22% or so got no clear call; they are omitted. The call rests on the fitted dose curve; in most records, active means well fitted inhibition curve with a large enough effect; inconclusive means small, poorly fitted or top-dose-only effect, or another doubt; inactive means no such curve, though single readings can be large or run the other way. This excerpt belongs to a sample that is enriched for actives. Potency means the concentration at half of the fitted maximal effect.",
  "data": [
    {"assay": "Primary qHTS for delayed death inhibitors of the malarial parasite plastid, 48 hour incubation", "details": "P. falciparum luciferase growth in erythrocytes; series mostly up to 28.7 µM", "outline": "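First compound was added to culture medium, then infected red cells at 0.1% parasitemia and 2% hematocrit (final). After incubation at 37 C under 5% CO2, luciferase detection reagent was dispensed and light output recorded.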", "values": [
      {"smiles": "CCOc1ccc(S(=O)(=O)N2CCCC(C(=O)N3CCC(C(N)=O)CC3)C2)cc1Cl", "note": "(centres undefined)", "Potency": "inactive"},
      {"smiles": "CCCCC[C@H]1CN(C2CCCCC2)C(=O)[C@@H]1CC(=O)NCc1ccc(OC)cc1", "Potency": "inactive"},
      {"smiles": "Cc1ccc(-c2cc(C(=O)NC3CCN(Cc4ccccc4)CC3)c3ccccc3n2)cc1", "Potency": "13.1 µM (active)"},
      {"smiles": "COc1cc2ccccc2cc1C(=O)Nc1ccncc1", "Potency": "inactive"},
      {"smiles": "COc1ccc(C(C)NC(=O)C23CC4CC(CC(C4)C2)C3)cc1", "note": "(centres undefined)", "Potency": "inactive"},
      {"smiles": "CCn1cc(C(=O)NCCO)c(=O)c2cc(F)c(N3CCN(C)CC3)cc21", "Potency": "inactive"},
      {"smiles": "COc1ccccc1OCC(=O)Nc1c2c(nn1-c1ccc(F)cc1)CS(=O)(=O)C2", "Potency": "10.4 µM (active)"},
      {"smiles": "CCOC(=O)C1(Cc2ccccc2C)CCCN(C(=O)CN2C(=O)CSC2=O)C1", "note": "(centres undefined)", "Potency": "inactive"},
      {"smiles": "O=C(NC1CCCCC1)c1cc([N+](=O)[O-])ccc1N1CCOCC1", "Potency": "inactive"},
      {"smiles": "C/C(=N/NC(=O)c1ccn(C)n1)c1ccncc1", "Potency": "inactive"},
      {"smiles": "Cc1ccc(COC(=O)CN2C(=O)NC3(CCCC3)C2=O)cc1", "Potency": "inactive"},
      {"smiles": "N#Cc1ccc(CN2CCN(CC(=O)Nc3ccccc3C(=O)NC3CC3)CC2)cc1", "Potency": "inactive"},
      {"smiles": "COc1ccc(CC(=O)NC2CCSc3ccccc32)cc1OC", "note": "(centres undefined)", "Potency": "inactive"},
      {"smiles": "CC1(C(=O)OCC(=O)Nc2ncc(Cl)cc2Cl)CC1(Cl)Cl", "note": "(centres undefined)", "Potency": "inactive"},
      {"smiles": "COC(=O)c1ccc(Cc2ccccc2)o1", "Potency": "inactive"},
      {"smiles": "c1ccc(C2CCC(N3CCC(N4CCCCC4)CC3)CC2)cc1", "note": "(centres undefined)", "Potency": "10.4 µM (active)"},
      {"smiles": "COc1ccccc1NC(=O)c1cc(Cl)nc2ccccc12", "Potency": "inactive"},
      {"smiles": "COc1ccc(-n2nnnc2SCc2nc(N)nc(N3CCOCC3)n2)cc1", "Potency": "inactive"},
      {"smiles": "COc1ccc(N2CCN(C(=O)c3cccs3)CC2)cc1", "Potency": "inactive"},
      {"smiles": "COc1ccc(CCN=C2SCC(=O)N2Cc2ccccc2)cc1OC", "Potency": "inactive"},
      {"smiles": "O=C(NCc1ccccc1Cl)C(=O)NCC1CCCN1S(=O)(=O)c1cccs1", "note": "(centres undefined)", "Potency": "14.7 µM (active)"},
      {"smiles": "CCOC(=O)Cc1csc(SCC(=O)Nc2ccc(C)cc2F)n1", "Potency": "inactive"},
      {"smiles": "Cc1ccn2c(=O)c(C(=O)NCCC3=CCCCC3)c(O)nc2c1", "Potency": "inactive"},
      {"smiles": "CCOc1ccccc1NC(=O)CCS(=O)(=O)c1cccc2nsnc12", "Potency": "inactive"},
      {"smiles": "O=C(c1cc2cc(Br)cc(Br)c2oc1=O)N1CCOCC1", "Potency": "inactive"},
      {"smiles": "CC(CC(=O)Nc1cc(C(F)(F)F)ccc1Cl)c1ccccc1", "note": "(centres undefined)", "Potency": "inactive"},
      {"smiles": "CN(c1ccc(O)cc1)c1nc(-c2cccnc2)cs1", "Potency": "inactive"},
      {"smiles": "C=C1CCC(N(O)c2cc(C)on2)C(=C)CCC2C1CC2(C)C", "note": "(centres undefined)", "Potency": "4.65 µM (active)"},
      {"smiles": "Cc1cc(Cl)nc(NC(=O)Nc2cccc(Cl)c2)n1", "Potency": "inactive"},
      {"smiles": "CC(C)CC(=O)c1c[nH]c(C(=O)NCc2ccccc2)c1", "Potency": "inactive"},
      {"smiles": "CCN(CC)C(=O)c1nc[nH]c1C(=O)N(C)Cc1ccccc1", "Potency": "inactive"},
      {"smiles": "COc1ccc(NC(=O)c2cc(-c3cc(OC)c(OC)c(OC)c3)nc3ccccc23)c(OC)c1", "Potency": "5.22 µM (active)"},
      {"smiles": "CCCN(CC(=O)Nc1ccccc1C)C(=O)c1ccc2[nH]c3c(c2c1)CC(C)CC3", "note": "(centres undefined)", "Potency": "10.4 µM (active)"},
      {"smiles": "O=S(=O)(NC1CC1)c1ccc(F)c(F)c1", "Potency": "inactive"},
      {"smiles": "Cc1c(CN2CCC(n3nccc3NC(=O)CCc3ccccc3)CC2)cnn1C", "Potency": "inactive"},
      {"smiles": "O=c1oc2c(CN3CCCCC3)c(O)ccc2c2c1CCCCC2", "Potency": "2.94 µM (active)"},
      {"smiles": "CCOC(=O)c1nnn2c1nc(N1CCN(c3ccccc3)CC1)c1ccccc12", "Potency": "5.22 µM (active)"},
      {"smiles": "CCCC[C@H]1COCCS(=O)(=O)N1Cc1cccc(Cl)c1", "Potency": "inactive"},
      {"smiles": "Cc1nnc(SCC(=O)NCCOc2ccc(Cl)cc2)n1-c1ccccc1", "Potency": "inactive"},
      {"smiles": "COc1c(C)cc(C(=O)C2CCCN(S(=O)(=O)c3c(C)noc3C)C2)cc1C", "note": "(centres undefined)", "Potency": "9.28 µM (active)"},
      {"smiles": "C=CCN1CCN(C(=O)CCCc2ccccc2)CC1", "Potency": "inactive"},
      {"smiles": "CCN(CC)CCC(c1ccc2c(c1)OCO2)c1c(OC)cc(OC)c2c(-c3ccccc3)cc(=O)oc12", "note": "(centres undefined)", "Potency": "9.28 µM (active)"},
      {"smiles": "O=C(O)C1CSC(c2cccnc2)N1", "note": "(centres undefined)", "Potency": "inactive"},
      {"smiles": "Cc1ccc(NC(=O)C2CCCN(S(=O)(=O)c3c(C)noc3C)C2)c(C)c1", "note": "(centres undefined)", "Potency": "inactive"},
      {"smiles": "CC(=O)Nc1ccc(NC(=O)COc2ccc(-c3ccccc3)cc2)cc1", "Potency": "inactive"},
      {"smiles": "CC1CCN(C(=O)c2ccc3c(=O)n4c(nc3c2)CCCCC4)CC1", "Potency": "inactive"},
      {"smiles": "C=CCn1c(SCc2ccccc2)nc2c1c(=O)[nH]c(=O)n2C", "Potency": "inactive"},
      {"smiles": "COc1cc(Cl)c(C)cc1NC(=O)CN1CCCCCC1", "Potency": "inactive"},
      {"smiles": "Cc1noc(C)c1C(=O)NCCc1ccc(S(N)(=O)=O)cc1", "Potency": "inactive"},
      {"smiles": "Cc1csc2nc(COC(=O)c3cccc(N(C)C)c3)cc(=O)n12", "Potency": "inactive"},
      {"smiles": "CC(C)(C)c1cc(C(=O)NN)n(Cc2ccc(Cl)cc2Cl)n1", "Potency": "10.4 µM (active)"},
      {"smiles": "CC(C)OC(=O)CN1C(=O)c2ccccc2C1=O", "Potency": "inactive"},
      {"smiles": "CCN(c1ccccc1)S(=O)(=O)c1cccc(C(=O)O)c1", "Potency": "inactive"},
      {"smiles": "COc1cccc(OCc2cc(C(=O)N3CCN(C(=O)c4ccco4)CC3)no2)c1", "Potency": "inactive"},
      {"smiles": "COc1ccc(C2=NN(C(=O)c3ccccc3C(=O)O)C(c3ccccc3O)C2)cc1", "note": "(centres undefined)", "Potency": "inactive"},
      {"smiles": "O=C(CN1CCN(S(=O)(=O)c2ccc(Br)cc2)CC1)Nc1ccccc1C(=O)c1ccccc1", "Potency": "13.1 µM (active)"},
      {"smiles": "COC(CNC(=O)c1ccc2c(c1)ncn2-c1cc(C)cc(C)c1)OC", "Potency": "inactive"},
      {"smiles": "O=C(Nc1ccc2c(c1)CCC2)c1cccc(S(=O)(=O)Nc2ccccc2Cl)c1", "Potency": "inactive"},
      {"smiles": "CCN1C(=O)/C(=c2\\s/c(=C3\\Sc4ccccc4N3C)c(=O)n2C)N(C)C1=S", "Potency": "inactive"},
      {"smiles": "Cc1cc(C)c(NC(=O)CN2CCCCCC2)c(C)c1", "Potency": "inactive"},
      {"smiles": "C/C(=N/OC(=O)c1c(-c2c(F)cccc2Cl)noc1C)c1cnccn1", "Potency": "inactive"},
      {"smiles": "CCN(CC)S(=O)(=O)c1ccc(N2CC(C(=O)NCc3cccnc3)CC2=O)cc1", "note": "(centres undefined)", "Potency": "inactive"},
      {"smiles": "Clc1ccc2nc(-c3ccccc3)nc(C(Cl)Cl)c2c1", "Potency": "10.4 µM (active)"},
      {"smiles": "COc1ccc(C(=O)NCCn2nc(C)cc2C)cc1OC1CCN(C(C)=O)CC1", "Potency": "inactive"},
      {"smiles": "CCc1ccc(NC(=O)CS(=O)CC(=O)N2CCN(c3ccccc3F)CC2)cc1", "note": "(centres undefined)", "Potency": "inactive"},
      {"smiles": "CC(C)c1ccc(NC(=O)COC(=O)c2ccc(CN3CCCC3=O)cc2)cc1", "Potency": "inactive"},
      {"smiles": "O=c1c2ccccc2oc2nc3n(c(=O)c12)CCCS3", "Potency": "inactive"},
      {"smiles": "CC(C)C(=O)NC(NC(=S)NC1CCS(=O)(=O)C1)C(Cl)(Cl)Cl", "note": "(centres undefined)", "Potency": "7.38 µM (active)"},
      {"smiles": "COC(=O)C1(C)NC(c2ccccc2OC)C2C(=O)N(c3ccccc3)C(=O)C21", "note": "(centres undefined)", "Potency": "inactive"}
    ]}
  ]
}
